Data from PubChem BioAssay (NCI).
About 83,000 compounds went through this panel and 20% of them were active in at least one assay; those are over-represented in the sample as a whole.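 In brief: 96-well plates, 48 h treatment, single concentration, percent growth endpoint.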 Activity calls are given as the source filed them. How the source made its calls: active means growth percent below 10; inactive means the rest.

Tests used:
Experiment in all cases: NCI-60 one-dose screen, 48 h (100 = growth as untreated, 0 = no growth, -100 = all killed)
Conditions in all cases: 10 µM unless noted
[1] = tested on: HCT-15 colon
[2] = tested on: HT29 colon
[3] = tested on: SNB-19 CNS
[4] = tested on: U251 CNS
[5] = tested on: PC-3 prostate
[6] = tested on: SK-MEL-5 melanoma
[7] = tested on: UACC-62 melanoma
[8] = tested on: LOX IMVI melanoma
[9] = tested on: SK-MEL-28 melanoma
[10] = tested on: SK-MEL-2 melanoma
[11] = tested on: EKVX NSCLC
[12] = tested on: SN12C renal
[13] = tested on: UO-31 renal
[14] = tested on: TK-10 renal
[15] = tested on: ACHN renal
[16] = tested on: CAKI-1 renal
[17] = tested on: CCRF-CEM leukemia
[18] = tested on: MOLT-4 leukemia
[19] = tested on: SNB-75 CNS
[20] = tested on: A498 renal

Measured: growth

Cc1ccccc1NC(=O)N/C(N)=N/c1nc2ccccc2s1
inactive: [1] 20.2% | [3] 31.8% | [4] 20.3% | [5] 36.3% | [7] 38.8% | [8] 21.7% | [9] 54.6% | [10] 37.6% | [11] 39.6% | [12] 40% | [13] 54.6% | [14] 67% | [15] 39.2% | [16] 38.8% | [17] 14.2% | [18] 14.9%
active: [2] 5% | [6] -53.3%

N/C(=N\C(N)=N\c1nc2ccccc2s1)c1ccnc(Cl)c1
inactive: [1] 29.9% | [2] 13.7% | [3] 39.4% | [4] 33.8% | [5] 37.9% | [6] 17.3% | [7] 33.9% | [8] 44.9% | [9] 62.2% | [10] 29% | [11] 51.3% | [12] 57.6% | [13] 56.5% | [14] 75.7% | [15] 47.8% | [16] 21.6% | [17] 19.2% | [18] 33.6%

CCCCNCCCN(CCCC)CCCNCCCC
inactive: [1] 93.2% | [2] 105% | [19] 110% | [3] 98.2% | [5] 90.4% | [6] 97.3% | [7] 96.5% | [8] 104% | [9] 99.6% | [10] 112% | [12] 89% | [14] 97.3% | [15] 104% | [16] 91.1% | [20] 94.6% | [18] 103%

CCOC(=O)N1CCC(N=C2CSc3nnc(-c4cc(C(F)(F)F)cc(C(F)(F)F)c4)n3N2)CC1
active: [2] -3.65% | [5] 2.55% | [6] -67.5% | [10] -22.5% | [17] 6.9% | [18] -2.78%
inactive: [1] 25.2% | [3] 58.2% | [4] 22.6% | [7] 32.6% | [8] 16.5% | [9] 44.5% | [11] 31.2% | [12] 28.5% | [13] 34.2% | [14] 14.9% | [15] 30.5% | [16] 55.2% | [20] 22.4%

COc1ccc2nc(NC(=O)CN3CCn4c(nnc4C(F)(F)F)C3)sc2c1
inactive: [1] 93.3% | [2] 98.4% | [3] 90.5% | [4] 91.6% | [5] 98.6% | [6] 79.2% | [7] 83.9% | [8] 96.6% | [9] 102% | [10] 106% | [11] 73.1% | [12] 92.2% | [13] 80.6% | [14] 97.5% | [15] 90.7% | [16] 77.7% | [17] 86.5% | [18] 95.8%

O=C1/C(=C/c2cccc(Cl)c2)CCc2ccccc21
inactive: [1] 93.7% | [2] 91.2% | [19] 72.5% | [3] 87.1% | [5] 89.7% | [6] 101% | [7] 97.7% | [8] 90.9% | [9] 106% | [12] 95.9% | [13] 76.1% | [14] 85.9% | [15] 103% | [16] 76.9% | [18] 83.3%

COc1cccc(/C=C2\Cc3ccccc3C2=O)c1
inactive: [1] 100% | [2] 100% | [19] 104% | [3] 94.2% | [5] 87.5% | [6] 100% | [7] 98.9% | [8] 99.5% | [9] 113% | [12] 98.8% | [13] 90.7% | [14] 103% | [15] 104% | [16] 96.9% | [18] 93.3%

c1ccc(-c2nc(Nc3nccnn3)c3ccccc3n2)cc1
inactive: [1] 98.2% | [2] 98.8% | [3] 93.6% | [4] 92.9% | [5] 101% | [6] 99.1% | [7] 87.8% | [8] 96% | [9] 103% | [10] 112% | [11] 88.4% | [12] 96.7% | [13] 89.8% | [14] 155% | [15] 103% | [16] 84.9% | [17] 93.2% | [18] 100%

OCCN1CCN(CCCN2c3ccccc3Sc3ccc(C(F)(F)F)cc32)CC1
active: [2] -43% | [7] -55.5% | [8] -41.6% | [9] -86.6% | [10] 8.96% | [14] 4.29% | [18] -16%
inactive: [1] 18.3% | [19] 46.3% | [3] 62.7% | [5] 20.4% | [11] 47.2% | [12] 43.6% | [13] 32.5% | [16] 25.7% | [20] 44.5% | [17] 29.7%

Cn1c(N2N=C(c3ccc(Cl)cc3)CC2c2ccccc2)nc(-c2ccccc2)c(C#N)c1=O (configuration not stated)
inactive: [1] 80% | [2] 79.3% | [19] 91.4% | [3] 88.8% | [5] 49.7% | [6] 54.7% | [7] 58.9% | [9] 94.5% | [10] 78.4% | [12] 67.3% | [13] 60.5% | [14] 117% | [15] 77.2% | [16] 63.7% | [20] 79.6% | [18] 60.1%

Nc1nc2c(c(=O)[nH]1)C1(C(=O)Nc3ccccc31)c1c(nc(N)[nH]c1=O)N2
inactive: [1] 105% | [19] 91.5% | [3] 104% | [4] 107% | [5] 103% | [7] 103% | [8] 98.2% | [9] 112% | [11] 104% | [12] 103% | [13] 86.7% | [15] 105% | [16] 102% | [20] 108% | [17] 105% | [18] 90%

N#Cc1c(-c2ccccc2)cc(-c2ccccc2)n(CCCC(=O)O)c1=O
inactive: [1] 92.9% | [2] 103% | [3] 98.7% | [4] 93.3% | [5] 109% | [6] 93.5% | [7] 91% | [8] 95.4% | [9] 108% | [10] 97.8% | [11] 94% | [12] 96.2% | [13] 85.8% | [14] 124% | [15] 97.8% | [16] 97.1% | [17] 104% | [18] 97.3%

C=C1CC[C@@H]2[C@](C)(COC(C)=O)[C@H](OC(C)=O)CC[C@@]2(C)[C@@H]1CC(NCc1ccccc1)C1=CCOC1=O (some centres not stated)
inactive: [1] 41% | [19] 76.9% | [3] 68.2% | [4] 47.6% | [5] 10.1% | [7] 38.8% | [8] 44.6% | [9] 68.6% | [11] 53.9% | [12] 58.2% | [13] 29.1% | [15] 46.4% | [16] 49.6% | [20] 56.2% | [17] 20.9%
active: [18] -3.86%

N#Cc1c(-c2ccccc2)cc(-c2ccccc2)n(CC(=O)O)c1=O
inactive: [1] 32.6% | [2] 24.2% | [3] 58.3% | [4] 47.5% | [5] 70.4% | [6] 40.6% | [7] 28.6% | [8] 52.5% | [9] 60.6% | [10] 28% | [11] 81.4% | [12] 70% | [13] 68.9% | [14] 84.2% | [15] 76.1% | [16] 47.3% | [17] 56.3% | [18] 63.8%

CC(NC(N)=S)c1ccccc1 (configuration not stated)
inactive: [2] 110% | [19] 95.1% | [3] 102% | [4] 105% | [5] 108% | [6] 99.6% | [7] 101% | [8] 85% | [9] 110% | [10] 120% | [11] 103% | [12] 98.3% | [13] 93.2% | [14] 99% | [15] 108% | [16] 104% | [20] 98.1% | [17] 129%

Cc1ccc(NC(=O)c2sc3nc4c(cc3c2N)C(=O)CCC4)cc1
active: [20] -3.97%
inactive: [1] 58.6% | [19] 86.3% | [3] 72.2% | [4] 86.6% | [5] 73.2% | [6] 53.2% | [7] 69.2% | [8] 93.1% | [12] 87.8% | [13] 84.8% | [15] 89.9% | [16] 56.6% | [17] 70.9% | [18] 95.9%

COc1cc(/C=C/c2cc(/C=C/c3ccc(O)c(OC)c3)n(C(=O)c3ccc(Cl)cc3)n2)ccc1O
active: [19] -2.93% | [5] 4.59% | [6] -32.4% | [13] 0.559% | [20] 7.49% | [17] 0.628% | [18] 5.8%
inactive: [1] 14.1% | [3] 45.6% | [4] 16.8% | [7] 22.5% | [8] 13.9% | [9] 19.5% | [12] 13.6% | [15] 11.5% | [16] 17.9%
